TRHR agonist: TRH receptor (human) agonism. P34981. TRHR cells, calcium flux fluo-8, FDSS agonist mode. activation, % at 2 µM. 360,000 compounds, 0.18% hits. AID 493084; also: 0% is about no effect
Target sequence (P34981 whole entry, looked up): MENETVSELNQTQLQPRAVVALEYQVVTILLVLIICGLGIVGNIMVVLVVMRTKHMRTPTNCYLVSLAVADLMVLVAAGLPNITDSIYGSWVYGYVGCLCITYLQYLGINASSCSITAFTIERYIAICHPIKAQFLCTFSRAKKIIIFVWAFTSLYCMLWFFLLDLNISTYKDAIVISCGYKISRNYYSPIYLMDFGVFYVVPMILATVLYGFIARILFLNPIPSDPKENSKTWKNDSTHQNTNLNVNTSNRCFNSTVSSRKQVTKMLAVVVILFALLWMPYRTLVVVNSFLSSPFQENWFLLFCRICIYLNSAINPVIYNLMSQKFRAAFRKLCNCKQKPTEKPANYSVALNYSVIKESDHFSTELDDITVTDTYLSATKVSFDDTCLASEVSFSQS
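TRHR-expressing cells loaded with fluo-8 calcium dye; 23 nL library compound pin-transferred, kinetic FDSS fluorescence (Ex 480/Em 530) recorded about 180 s for agonist-induced calcium release, before a 10 nM TRH EC20 addition for potentiator mode.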
D1 antagonist: antagonists of human D1 dopamine receptor | P21728 | HEK293 TREx D1 cells, calcium flux, dopamine EC80; hits give low values | activity change, negative = inhibition, % at 10 µM | 360,000 compounds, 3.2% hits | AID 504652; in the data active = activity change below about -30%; also: % is scaled to controls: 0 for no effect and ±100 for the full control effect
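Calcium flux readout: force-coupled, inducible Hek293 Trex D1 line, cells induced overnight at 30 C with tetracycline, dye-loaded 30–90 min at RT. Antagonism scored against EC80 dopamine challenge given 180 s after compound.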
TRHR enhancer: allosterically enhances the human TRH receptor | P34981 | TRHR cells, fluo-8 calcium fluorescence, EC20 TRH enhancement | enhancement, % at 2 µM | 360,000 compounds, 0.66% hits | AID 493056; in the data active = enhancement above about 30%; also: 0% is about no effect
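Enhancer read-out: after compound pinning and an initial kinetic agonist-mode read, an EC20 of TRH (10 nM final) was injected and fluo-8 calcium signal (Ex 480/Em 530) followed at 1 s/cycle for 100 cycles in TRHR-expressing cells.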
D1 agonist: activates the human D1 dopamine receptor; P21728; HEK293 T-REx D1 cells, calcium flux, agonist mode; activation, % at 2 µM; 360,000 compounds, 1% hits; AID 504660; also: 0% is about no effect
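Tetracycline-induced HEK293 TREx D1 cells, force-coupled to calcium signalling, were dye-loaded with a no-wash calcium kit. Compound was pin-added after a 10 s baseline. Fluorescence was read kinetically at 1 cycle/s for 180 s, with calcium rises flagged as agonism.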
D1 PAM: enhances dopamine response at the human D1 receptor. 360,000 compounds, 0.036% hits. HEK293 TREx D1 cells, calcium flux, dopamine EC20 potentiation. potentiation, % at 10 µM. AID 504651. P21728; in the data active = potentiation above about 30%; also: 0% is about no effect
Epigenetic derep: derepresses silenced GFP reporter in murine cells; murine LDR cells, GFP reporter derepression, 30 h; Potency, µM (titrated, usually from 53.9 µM), for the others: at the highest dose GFP activation, actives largely listed as activators; 280,000 compounds, 0.2% hits; active = well fitted activation curve with a large enough effect; inconclusive = small, poorly fitted or top-dose-only effect; also: potency is read from the fitted curve at half-maximal effect; % of control where 0% means no effect; nearly all actives have a fitted effect of over 60% in size
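Murine LDR cells bearing a silenced CMV-driven GFP reporter were exposed to compound for 30 h at 37 C. After PBS washes, GFP-positive cells (20-120 um objects) counted by laser-scanning microplate cytometry.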
* hit, by the source's call; ! = not confirmed by another sample; [ ] = dose if it differs, or a comment. Rows were chosen to be rich in hits. Some 4.6% of all compounds tested hit in one or more screens of this group. Rule as the data show it, unless noted: active = activation above about 30%; inactive = the rest.

`CC(C)COc1ccc(C(=O)N2CCC(c3nc4ccccc4s3)CC2)cc1` gave TRHR agonist 1, D1 antagonist -1, TRHR enhancer 0, D1 agonist 6, D1 PAM -2 and Epigenetic derep -3%.
Cc1cccc(CNC(=O)C2CCC(=O)N(C3CCCC3)C2)c1 (centres undefined) was read as TRHR agonist 0, D1 antagonist -45*, TRHR enhancer 0, D1 agonist 1 and D1 PAM -1.
COc1ccc(-c2nn(-c3ccccc3)cc2/C=N/NC(=O)c2cccc(S(=O)(=O)Nc3ccccc3Cl)c2)cc1 was read as TRHR agonist 0, D1 antagonist -36*, TRHR enhancer -25, D1 agonist 2, D1 PAM -14 and Epigenetic derep 0%.
For Cc1ccc(-c2nn(-c3ccccc3)cc2CSC(=N)N)cc1 the results were TRHR agonist 2, D1 antagonist 32, TRHR enhancer 6, D1 agonist 51*, D1 PAM 1 and Epigenetic derep 1%.
Screening C=C(C)c1cccc(C(C)(C)NC(=O)N2CCN(C)CC2)c1 returned TRHR agonist 0, D1 antagonist 1, TRHR enhancer -3, D1 agonist 1, D1 PAM -3 and Epigenetic derep 1%.
`Cc1ccc2c(c1)C1CN(C)CCC1N2C(=O)c1cccc(S(=O)(=O)N2CC(C)CC(C)C2)c1` (centres undefined) gave TRHR agonist -2, D1 antagonist 10, TRHR enhancer -7, D1 agonist 2, D1 PAM -6 and Epigenetic derep 0%.
Screening O=C(Nc1ccc(Br)cn1)c1ccc(COc2c(F)c(F)cc(F)c2F)o1 returned TRHR agonist 1, D1 antagonist -6, TRHR enhancer 10 and D1 agonist 32*.
For CCOc1ccc(CCNC(=O)c2ccc3c(=O)[nH]c4c(C(=O)NC(C)C)sc(=S)n4c3c2)cc1 the results were TRHR agonist 0, D1 antagonist -29, TRHR enhancer -2, D1 agonist 2 and D1 PAM -6.
`Cc1cc(Cl)ccc1NC(=O)CCC(=O)N/N=C/c1cc([N+](=O)[O-])ccc1O` gave TRHR agonist -2, D1 antagonist -9, TRHR enhancer -2, D1 agonist 1, D1 PAM 13 and Epigenetic derep 5%.
For Fc1ccc(N2CCN(c3ncnc4nc[nH]c34)CC2)cc1 the results were TRHR agonist 1, D1 antagonist -54*, TRHR enhancer 22, D1 agonist 2, D1 PAM -9 and Epigenetic derep -1%.
`O=C(NCCc1ccccc1)c1ccc(Cn2c(SCc3ccccc3F)nc3cccnc32)cc1` gave TRHR agonist 1, D1 antagonist 5, TRHR enhancer 7, D1 agonist 10, D1 PAM -1 and Epigenetic derep -1%.
Cc1cc2c(s1)c1cnn(Cc3cc(F)cc(F)c3)c(=O)c1n2C was read as TRHR agonist 0, D1 antagonist -23, TRHR enhancer 2, D1 agonist 2 and D1 PAM -6.
Screening Cc1ccc2nc(NCCc3ccc(Cl)cc3)c3nncn3c2c1 returned TRHR agonist 1, D1 antagonist -61*!, TRHR enhancer 8, D1 agonist 2, D1 PAM -4 and Epigenetic derep inconclusive.
`O=C1COc2ccc(C(=O)COC(=O)CCSc3ccccc3)cc2N1` gave TRHR agonist -1, D1 antagonist -31*, TRHR enhancer -9, D1 agonist 11, D1 PAM -3 and Epigenetic derep 0%.
`COc1ccc(C(=O)Nc2nnc(SCc3cc(=O)c4cccc(F)c4[nH]3)s2)cc1` gave TRHR agonist -1, D1 antagonist -4, TRHR enhancer 1, D1 agonist 0, D1 PAM 2 and Epigenetic derep -1%.
`CC(C)c1ccc(NC(=O)C2CCCN(S(=O)(=O)c3cccc4nsnc34)C2)cc1` (centres undefined) gave TRHR agonist 2, D1 antagonist 5, TRHR enhancer 4, D1 agonist 1, D1 PAM 0 and Epigenetic derep inconclusive.
CCOC(=O)Cc1ccc(NC(=O)NC(C)c2c(-n3cccc3)sc(C)c2C)cc1 (centres undefined) was read as TRHR agonist 0, D1 antagonist -24, TRHR enhancer 1, D1 agonist 3, D1 PAM -7 and Epigenetic derep 0%.
For CC1=C(C)CC(C(=O)NCc2ccccn2)C(C(=O)O)C1 (centres undefined) the results were TRHR agonist 1, D1 antagonist -91*, TRHR enhancer 3, D1 agonist 3, D1 PAM -4 and Epigenetic derep 3%.
COc1cccc(CNC(=O)c2cc(C)nc3ccccc23)c1 was read as TRHR agonist -1, D1 antagonist -39*, TRHR enhancer 10, D1 agonist 3 and D1 PAM -6.
`Cc1nc2sccn2c(=O)c1S(=O)(=O)NCc1ccccc1Cl` gave TRHR agonist 1, D1 antagonist 8, TRHR enhancer 2, D1 agonist 2 and D1 PAM -4.
`CCOCCCNC(=O)C1CCN(Cc2cccc(OCc3ccccc3)c2)CC1` gave TRHR agonist 0, D1 antagonist -31*, TRHR enhancer -7, D1 agonist -2 and D1 PAM -3.
CC(C)c1c(C(=O)N/N=C/c2ccc(C(F)(F)F)cc2)nnn1-c1nonc1N was read as TRHR agonist -1, D1 antagonist 8, TRHR enhancer 1, D1 agonist 253* and D1 PAM 9.
COc1ccc(NC(=O)CO/N=C2\CCCc3nonc32)cc1 was read as TRHR agonist 0, D1 antagonist -5, TRHR enhancer 7, D1 agonist 4, D1 PAM 7 and Epigenetic derep 0%.
O=C(NCc1ccc(F)cc1)c1ccc(N2CCOCC2)c([N+](=O)[O-])c1 was read as TRHR agonist 0, D1 antagonist 1, TRHR enhancer 3, D1 agonist -1 and D1 PAM -5.
For COc1ccc(NC(=O)CSc2nc(N)c(NC(=O)c3ccccc3F)c(=O)[nH]2)cc1 the results were TRHR agonist 0, D1 antagonist 8, TRHR enhancer 25, D1 agonist 1 and D1 PAM -1.

Bioassay records as filed in PubChem.
